According to PubChem BioAssay (EPA / NIEHS):
Where “and” joins values, the source holds several entries; their conditions need not be identical. Equal entries are not always repeated. More than one record can exist for a structure, and the calls need not agree. Calls of active or inactive are those of the source. The calls were made as follows: active = hit-call score of the fitted dose curve at least 0.9, where 1 is the maximum; inactive = score below 0.9.

Experiments:
[1] = read-out: Tissue Factor, F3 (gene 2152); assay: BSK_CASM3C_TissueFactor: BioMAP Diversity Plus: CASM3C Assay for Tissue Factor Biomarker Activity (AID 2283052); conditions: primary human coronary artery smooth muscle cells; actives raise or lower the signal;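 also: cell surface tissue factor protein level read by ELISA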
[2] = read-out: Urokinase-type plasminogen activator receptor (uPAR), PLAUR (gene 5329); assay: BSK_CASM3C_uPAR: BioMAP Diversity Plus: CASM3C Assay for Urokinase-type plasminogen activator receptor (uPAR) Biomarker Activity (AID 2283054); conditions: primary human coronary artery smooth muscle cells; actives raise or lower the signal;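 also: cell-surface uPAR protein level quantified by ELISA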
[3] = read-out: Vascular cell adhesion molecule 1 (VCAM1), VCAM1 (gene 7412); assay: BSK_CASM3C_VCAM1: BioMAP Diversity Plus: CASM3C Assay for Vascular cell adhesion molecule 1 (VCAM1) Biomarker Activity (AID 2283055); conditions: primary human coronary artery smooth muscle cells; actives raise or lower the signal;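 also: VCAM-1 protein level quantified by ELISA on the cells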
[4] = read-out: Collagen III, COL3A1 (gene 1281); assay: BSK_hDFCGF_CollagenIII: BioMAP Diversity Plus: hDFCGF Assay for Collagen III Biomarker Activity (AID 2283056); conditions: primary human foreskin fibroblasts; actives raise or lower the signal
Summary of the method: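 Cells: human foreskin fibroblasts, primary. Dosing followed by 24 h incubation, then ELISA for collagen III. Both increases and decreases scored relative to DMSO.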

[5] = read-out: Epidermal growth factor receptor (EGFR), EGFR (gene 1956); assay: BSK_hDFCGF_EGFR: BioMAP Diversity Plus: hDFCGF Assay for Epidermal growth factor receptor (EGFR) Biomarker Activity (AID 2283057); conditions: primary human foreskin fibroblasts; actives raise or lower the signal
Summary of the method: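 Measured by ELISA: EGFR levels on primary human foreskin fibroblasts 24 h after chemical treatment, analysed relative to DMSO with bidirectional fitting.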

[6] = read-out: Interleukin-8 (IL8), CXCL8 (gene 3576); assay: BSK_hDFCGF_IL8: BioMAP Diversity Plus: hDFCGF Assay for Interleukin-8 (IL8) Biomarker Activity (AID 2283058); conditions: primary human foreskin fibroblasts; actives raise or lower the signal
Summary of the method: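 IL-8 levels from compound-treated primary human fibroblasts were read by ELISA at 24 h, with DMSO serving as baseline for bidirectional fitting.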

[7] = BSK_hDFCGF_Proliferation: Cell Proliferation Assessment in the BioMAP Diversity Plus: hDFCGF Assay (AID 2283059); conditions: primary human foreskin fibroblasts;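 also: curves fitted for both rise and fall of signal versus DMSO baseline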
Summary of the method: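 Sub-confluent human foreskin fibroblast cultures receive test chemical […]. Relative cell number is quantified by sulforhodamine B staining (0.1%, after 10% TCA fixation) at 560 nm, with bidirectional fitting referenced to DMSO.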

[8] = read-out: Macrophage colony-stimulating factor (MCSF), CSF1 (gene 1435); assay: BSK_hDFCGF_MCSF: BioMAP Diversity Plus: hDFCGF Assay for Macrophage colony-stimulating factor (MCSF) Biomarker Activity (AID 2283060); conditions: primary human foreskin fibroblasts; actives raise or lower the signal
Summary of the method: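 M-CSF levels, determined by ELISA, are taken at 24 h after dosing human skin fibroblasts. Responses in either direction are fitted with DMSO serving as the baseline.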

[9] = BSK_hDFCGF_SRB: Viability Assessment in the BioMAP Diversity Plus: hDFCGF Assay (AID 2283061); conditions: primary human foreskin fibroblasts;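 also: cells exposed to compound for 24 h before the read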
Summary of the method: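 Cells were dosed with test chemical, cultured 24 h, fixed with 10% TCA, then stained with 0.1% SRB and read at 560 nm. The fibroblasts were human foreskin primary cells, and DMSO served as baseline.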

[10] = read-out: TIMP metallopeptidase inhibitor 1 (TIMP1), TIMP1 (gene 7076); assay: BSK_hDFCGF_TIMP1: BioMAP Diversity Plus: hDFCGF Assay for TIMP metallopeptidase inhibitor 1 (TIMP1) Biomarker Activity (AID 2283062); conditions: primary human foreskin fibroblasts; actives raise or lower the signal
Summary of the method: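 Fibroblasts from human foreskin are treated with test chemical and harvested at 24 h. TIMP-1 is quantified by ELISA, and gain or loss of signal is scored against DMSO.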

[11] = read-out: Monokine induced gamma interferon (MIG), CXCL9 (gene 4283); assay: BSK_hDFCGF_MIG: BioMAP Diversity Plus: hDFCGF Assay for Monokine induced gamma interferon (MIG) Biomarker Activity (AID 2283063); conditions: primary human foreskin fibroblasts; actives raise or lower the signal
Summary of the method: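 MIG signal, determined by ELISA, reflects 24 h chemical exposure of human skin primary fibroblasts. DMSO serves as negative control and baseline.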

[12] = read-out: Matrix Metallopeptidase 1 (MMP1), MMP1 (gene 4312); assay: BSK_hDFCGF_MMP1: BioMAP Diversity Plus: hDFCGF Assay for Matrix Metallopeptidase 1 (MMP1) Biomarker Activity (AID 2283064); conditions: primary human foreskin fibroblasts; actives raise or lower the signal
Summary of the method: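 Primary human foreskin fibroblasts in the hDFCGF system were dosed with test chemical, and MMP1 was measured by ELISA 24 h later. Values come from bidirectional curve fitting against the DMSO baseline.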

[13] = read-out: Vascular cell adhesion molecule 1 (VCAM1), VCAM1 (gene 7412); assay: BSK_hDFCGF_VCAM1: BioMAP Diversity Plus: hDFCGF Assay for Vascular cell adhesion molecule 1 (VCAM1) Biomarker Activity (AID 2283065); conditions: primary human foreskin fibroblasts; actives raise or lower the signal;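 as to AC50: VCAM-1 protein level quantified by ELISA after 24 h chemical exposure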
Summary of the method: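 Cells are dosed, cultured for 24 h, then VCAM-1 is quantified by ELISA; signal increases and decreases are both fitted relative to DMSO.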

[14] = read-out: Plasminogen activator inhibitor-1 (PAI1), SERPINE1 (gene 5054); assay: BSK_hDFCGF_PAI1: BioMAP Diversity Plus: hDFCGF Assay for Plasminogen activator inhibitor-1 (PAI1) Biomarker Activity (AID 2283066); conditions: primary human foreskin fibroblasts; actives raise or lower the signal
Summary of the method: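 PAI-1 levels, determined by ELISA, served as the endpoint in human foreskin fibroblast cultures exposed to compound for 24 h, with DMSO as baseline.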

[15] = read-out: Intercellular Adhesion Molecule 1 (ICAM1), ICAM1 (gene 3383); assay: BSK_KF3CT_ICAM1: BioMAP Diversity Plus: KF3CT Assay for Intercellular Adhesion Molecule 1 (ICAM1) Biomarker Activity (AID 2283067); conditions: primary human keratinocytes with fibroblasts; actives raise or lower the signal
Summary of the method: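 Dose the keratinocyte/fibroblast co-culture, wait 24 h, measure ICAM-1 by ELISA, then fit increases or decreases against DMSO. Cytotoxicity is checked in parallel cultures by SRB total-protein staining.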

[16] = read-out: Interferon-gamma inducible Protein 10 (IP10), CXCL10 (gene 3627); assay: BSK_KF3CT_IP10: BioMAP Diversity Plus: KF3CT Assay for Interferon-gamma inducible Protein 10 (IP10) Biomarker Activity (AID 2283068); conditions: primary human keratinocytes with fibroblasts; actives raise or lower the signal
Summary of the method: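 ELISA read-out of IP-10 after 24 h chemical dosing of human skin primary co-culture (keratinocytes, foreskin fibroblasts). Gain or loss of signal relative to DMSO, bidirectional curve fit.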

[17] = BSK_KF3CT_SRB: Viability Assessment in the BioMAP Diversity Plus: KF3CT Assay (AID 2283069); conditions: primary human keratinocytes with fibroblasts;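 also: total protein by sulforhodamine B staining as a cytotoxicity measure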
Summary of the method: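 Human primary keratinocyte plus foreskin fibroblast co-culture exposed to chemicals for 24 h. Total protein measured by 0.1% sulforhodamine B staining after 10% TCA fixation, read at 560 nm; bidirectional fitting versus DMSO baseline.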

[18] = read-out: Interleukin-1 alpha (IL1a), IL1A (gene 3552); assay: BSK_KF3CT_IL1a: BioMAP Diversity Plus: KF3CT Assay for Interleukin-1 alpha (IL1a) Biomarker Activity (AID 2283070); conditions: primary human keratinocytes with fibroblasts; actives raise or lower the signal
Summary of the method: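 Human keratinocyte plus foreskin fibroblast primary co-culture, sampled 24 h after chemical dosing. IL-1a measured by ELISA; responses fitted bidirectionally against DMSO baseline (negative control), so gain or loss of signal both count.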

[19] = read-out: TIMP metallopeptidase inhibitor 2 (TIMP2), TIMP2 (gene 7077); assay: BSK_KF3CT_TIMP2: BioMAP Diversity Plus: KF3CT Assay for TIMP metallopeptidase inhibitor 2 (TIMP2) Biomarker Activity (AID 2283071); conditions: primary human keratinocytes with fibroblasts; actives raise or lower the signal
Summary of the method: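 Keratinocyte–fibroblast co-culture, 24 h exposure; TIMP-2 ELISA, DMSO-normalised bidirectional fit. Parallel SRB (0.1%, TCA-fixed, 560 nm) total-protein staining gauges cytotoxicity.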

[20] = read-out: Interferon-gamma inducible Protein 10 (IP10), CXCL10 (gene 3627); assay: BSK_hDFCGF_IP10: BioMAP Diversity Plus: hDFCGF Assay for Interferon-gamma inducible Protein 10 (IP10) Biomarker Activity (AID 2283053); conditions: primary human foreskin fibroblasts; actives raise or lower the signal
Summary of the method: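 IP-10 levels, quantified by ELISA, are taken from human foreskin fibroblast cultures 24 h after chemical treatment, with DMSO serving as negative control and baseline for bidirectional analysis.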

Measured: AC50

C=C(C)C(=O)OCC(CC)(COC(=O)C(=C)C)COC(=O)C(=C)C
inactive: [2] | [3] | [4] | [6] | [15] | [16] | [17] | [18] | [19]
active: [1] 8.08 µM | [5] 31.7 µM | [7] 26.5 µM | [8] 23.4 µM | [9] 32.1 µM | [10] 33 µM | [11] 34.3 µM | [12] 37.9 µM | [13] 23.4 µM | [14] 16 µM

Cc1cc(CCC(=O)OCCOCCOCCOC(=O)CCc2cc(C)c(O)c(C(C)(C)C)c2)cc(C(C)(C)C)c1O
active: [4] 23.1 µM | [7] 22.8 µM
not listed: [20]
inactive: all other assays above

CCN(CC)C(=O)N(CC)CC
inactive: all assays above

CC(=O)Nc1ccc(C(=O)CCl)cc1
inactive: [5] | [17]
active: [1] 3.97 µM | [20] 9.56 µM | [2] 5.2 µM | [3] 4.84 µM | [4] 7.2 µM | [6] 9.4 µM | [7] 3.18 µM | [8] 8.76 µM | [9] 11.2 µM | [10] 7.91 µM | [11] 9.4 µM | [12] 10.5 µM | [13] 7.32 µM | [14] 10.8 µM | [15] 26.6 µM | [16] 23.2 µM | [18] 31 µM | [19] 20 µM

CC1(C)CCC[C@]2(C)[C@H]3CCO[C@]3(C)CC[C@@H]12
active: [1] 1.65 µM | [2] 34 µM and 31.4 µM | [3] 34.1 µM and 33.7 µM | [4] 31.4 µM and 30.6 µM | [5] 32 µM and 33 µM | [6] 37.9 µM and 35.9 µM | [7] 12.1 µM and 30.5 µM | [8] 36.6 µM and 30.8 µM | [9] 33.8 µM and 36.4 µM | [10] 38.6 µM and 32.1 µM | [11] 34.5 µM and 36.6 µM | [12] 35 µM and 36 µM | [13] 38.1 µM and 33.9 µM | [14] 37.2 µM and 31.1 µM | [15] 37.1 µM and 38.1 µM | [16] 37.5 µM and 33.9 µM | [17] 33.4 µM and 36.8 µM | [18] 34.4 µM and 38.9 µM | [19] 33.1 µM and 33.9 µM
inactive: [1]

CCCCCCC(CO)CCCC (stereo not drawn)
active: [3] 2.22 µM | [4] 29.6 µM and 31.9 µM | [6] 37.9 µM and 37.8 µM | [7] 35.1 µM and 31.4 µM | [8] 33.8 µM and 30.2 µM | [9] 30.8 µM and 31.4 µM | [10] 30.9 µM and 35.9 µM | [11] 34 µM and 30.5 µM | [12] 31.1 µM and 30.7 µM | [13] 32.5 µM and 36.7 µM | [14] 29.9 µM and 36.3 µM | [15] 32.9 µM and 37.4 µM | [16] 38.1 µM and 36.7 µM | [17] 35.6 µM and 36.1 µM | [18] 33.4 µM and 30.3 µM | [19] 35.1 µM and 35.2 µM
inactive: [1] | [2] | [3] | [5]

CCOC(=O)C(C#N)=C(c1ccccc1)c1ccccc1
inactive: [1] | [2] | [3] | [5] | [6] | [7] | [8] | [9] | [10] | [11] | [12] | [13] | [14] | [15] | [16] | [17] | [18] | [19]
active: [4] 29.7 µM and 21.9 µM | [7] 29.5 µM | [8] 23.3 µM | [13] 14.6 µM

IC(I)I
active: [2] 0.584 µM
not listed: [20]
inactive: all other assays above

C=C(C)C(=O)OCCOCCOCCOC(=O)C(=C)C
active: [8] 0.0819 µM | [14] 0.0518 µM | [18] 0.041 µM
inactive: all other assays above

CC(=O)c1c(C)c([N+](=O)[O-])c(C(C)(C)C)c([N+](=O)[O-])c1C
inactive: all assays above

CC1(C)C2=CCCC(C)(C)[C@]23CC[C@H]1C3
inactive: [5] | [6] | [11] | [12] | [15] | [16] | [17] | [18]
active: [1] 30.9 µM | [2] 20 µM | [3] 30.8 µM | [4] 20 µM | [7] 8.84 µM | [8] 30.2 µM | [9] 31.9 µM | [10] 31.2 µM | [13] 32.9 µM | [14] 32.9 µM | [19] 30.2 µM
